Measured values taken from PubChem BioAssay (NCI).
Compounds without any hit were thinned out: in the full panel of roughly 79,000, 15% have a hit. Active and inactive are the calls of the source. Cut-off read from the data, not from the text of the source: active = growth inhibition above about 70%; inactive = the rest.

assay: NCI Yeast Anticancer Drug Screen. Data for the mec2-1 strain (AID 157); settings: S. cerevisiae mec2-1 strain, hits give high values; at 50.0 µM unless noted
Method in brief: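 Readout is yeast growth inhibition, normalised to vehicle-treated controls, in the mec2-1 strain exposed to compound.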

Structure (SMILES) | growth inhibition
COc1ccc2c(c1)c(COC(C)=O)c(C)c[n+]2[O-] | 28.8% (inactive)
C=C(C)C1CCC2(C)CCC(=O)C(C)=C2C1 (centres undefined) | 1.35% (inactive)
CCOC(=O)C(CC/C=C\c1ccccc1)N1CCC[C@H]1C(=O)OC (some centres undefined) | -5% (inactive)
Cc1[nH]c2c(ccc3c2ccc2c(=O)c(C)c(C)[nH]c23)c(=O)c1C | -7.45% (inactive)
O/C(=C/c1ncnc2ccccc12)c1cccc(Cl)c1 | 4.4% (inactive)
CC(=O)OC1CCC2(C)C(CCC3C2C(=O)C(OC(C)=O)C2(C)C3CC3OC4(CCC(C)CO4)C(C)C32)C1 (centres undefined) | -19.9% (inactive)
O=[N+]([O-])c1ccc[nH]1 | -9.95% (inactive)
Oc1cc2c(cc1C(Nc1ncccn1)c1ccc3c(c1)OCO3)OCO2 (centres undefined) | 6.8% (inactive)
CC(=O)OCC(O)CS(=O)c1ccc(C)cc1 (centres undefined) | 2% (inactive)
CCCCCOC(=O)C#CC(=O)OCCCCC | 99.8% (active)
CCN(CC)C(=O)Oc1cccc(NC(=O)OC)c1 | 47.2% (inactive)
Clc1nn2cnnc2c2ncccc12 | -0.45% (inactive)
CC[N+](CC)(CC)CCOc1nc(OCC[N+](CC)(CC)CC)nc(OCC[N+](CC)(CC)CC)n1 | 11% (inactive)
CCOC(=O)C(=CNc1ccc(OC)cc1[N+](=O)[O-])C(=O)OCC | 7.85% (inactive)
CC1Nc2ccccc2C1C (centres undefined) | -49% (inactive)
CCOc1ccc2c(c1)S(=O)(=O)OC2=O | 0.6% (inactive)
COc1cc2c(cc1OC)C1C(C)c3ccc(OC)c(OC)c3CN1CC2 (centres undefined) | -43% (inactive)
Cc1ccc(S(=O)(=O)N2CCC(CCl)N(S(=O)(=O)c3ccc(C)cc3)CC2CCl)cc1 (centres undefined) | 3.6% (inactive)
CCCCCC1CC(C(C)=O)CN1c1ccc(F)cc1 (centres undefined) | 8.4% (inactive)
O=C1OCc2ccccc21 | 7.8% (inactive)

Structure (SMILES) | growth inhibition
O=C(Cc1ccccc1)c1ccccc1C(=O)NCc1ccncc1 | 2.05% (inactive)
Cc1ccc(N(C)S(=O)(=O)c2ccccc2)cc1 | -31.3% (inactive)
CN(/N=C/c1cccs1)c1ccc(Cl)cc1[N+](=O)[O-] | -8.95% (inactive)
COCc1ccc2c(c1)C(O)NC(=O)O2 (centres undefined) | -4.05% (inactive)
Cc1nc(N(C)C)oc(=O)c1CCc1ccccc1 | 3.8% (inactive)
CN(C)c1cccc2c(S(=O)(=O)NCCCNCCN)cccc12 | -18.4% (inactive)
COc1cc(N=Nc2c(N)nc(N)[nH]c2=O)c(OC)cc1Cl | 3.65% (inactive)
CC(C)(CO)CNC(=O)C(C)(C)CO | 14.1% (inactive)
CCOC(=O)c1ccc(O)c(NC(C)=O)c1 | 18.1% (inactive)
CCCn1c(C)nc2c([N+](=O)[O-])cc(C)cc21 | -14.8% (inactive)
CCC(C)(C)NC(N)=O | 22.6% (inactive)
COc1cc(C(=O)N(C)C)cc(OC)c1OC | 2.65% (inactive)
C=C(COc1ccc(OC)cc1)C(C)(C)C | 13.3% (inactive)
CCN(CC(COc1ccc2c(c1)[n+]([O-])nc(N)[n+]2[O-])OC(C)=O)C(C)=O (centres undefined) | 38.3% (inactive)
CC1(C)CC[C@]2(C(=O)O)CC[C@]3(C)C(=CC[C@@H]4[C@@]5(C)CC[C@H](OC6OC(CO)C(O)C(O)C6O)C(C)(C)[C@@H]5CC[C@]43C)[C@@H]2C1 (some centres undefined) | 74.8% (active)
CCc1ccccc1NC(=O)C(=O)CC(=O)c1sc(Nc2ccccc2Cl)nc1C | 6.15% (inactive)
Cn1c(-c2csc(-c3ccc(Cl)cc3)n2)n[nH]c1=S | 12.8% (inactive)
O=c1oc2ccccc2c(O)c1Cc1ccccc1Cc1c(O)c2ccccc2oc1=O | 4.65% (inactive)
Cc1ccc(Nc2cc(C(=O)O)c(Nc3ccc(C)cc3)cc2C(=O)O)cc1 | -10.6% (inactive)
